This note sets out measurements from PubChem BioAssay (Tox21).

Unmarked numbers belong to inactive results. Results filed as inconclusive are left out. Activity calls are given as the source filed them. Unless noted, the call rests on the fitted dose curve.

The nature of assay [1]: Nuclear factor erythroid 2-related factor 2/antioxidant responsive element (Nrf2/ARE) small molecule agonists: qHTS cell viability counter screen in human keratinocytes (AID 1919968; active means well fitted curve in the direction sought with a large enough effect in the repeat runs; an effect the other way counts as inactive or inconclusive; further: nearly all actives have a fitted effect of over 55% in size). An outline of the steps:
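Fluorescence read-out from CellTiter-Fluor after 1 h at 37 C. Wells held HaCaT-derived ARE-luciferase reporter cells (1,500/well) treated 23 h with DMSO-dissolved compounds. Run in the same wells as the luciferase agonist read.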
(qHTS replaces the single test concentration by a dilution series.)

Assay [2] in a line: Nuclear factor erythroid 2-related factor 2/antioxidant responsive element (Nrf2/ARE) small molecule agonists: luciferase reporter gene qHTS assay in human keratinocytes (AID 1919969). Further: nearly all actives have a fitted effect of over 35% in size. Further: potency means the concentration at half of the fitted maximal effect.
Assay [3] deals with Gonadotropin-releasing hormone receptor (Homo sapiens) (UniProt P30968). The assay can be described thus: Human gonadotropin-releasing hormone receptor (GnRHR) small molecule agonists, calcium flux assay in GnRHR-HEK293 cells (AID 1920063). Further: nearly all actives have a fitted effect of over 35% in size. The procedure, abridged:
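Calcium-dye fluorescence, Ex/Em=480/540, recorded every 1 sec over 3 min after compound addition to GnRHR-HEK293 cells. Cells had been seeded 18 hours earlier and dye-loaded for 1 hour at 37 C. Fifteen concentrations, triplicates.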

Assay [4] addresses KiSS-1 receptor (Homo sapiens) (UniProt Q969F8). The assay can be described thus: Human kisspeptin (KISS1R) small molecule agonists, calcium flux assay in KISS1R-HEK293 cells (AID 1920064; active means well fitted curve in the direction sought with a large enough effect in the repeat runs; an effect the other way counts as inactive or inconclusive). An outline of the steps: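 Calcium flux read-out: kinetic fluorescence at Ex/Em=480/540, 1 s intervals over 3 min, after pin-tool compound addition to dye-loaded KISS1R-HEK293 cells. Fifteen concentrations, triplicates.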
For orientation: A change in cytosolic calcium serves as a functional read-out for many receptors and channels.

Assay [5] can be described thus: G protein-coupled receptor (GPCR) small molecule agonists, calcium flux assay: HEK293 wild type cell line counter screen (AID 1920065). An outline of the steps:
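Agonist mode; 18 h seeding at 37 C, 1 h dye load at 37 C; compounds pinned from DMSO, ATP as positive control; kinetic fluorescence 480/540 nm, 3 min, 1 s reads; 15 concentrations, triplicate.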

A short description of assay [6]: p53 small molecule agonists, cell-based qHTS assay with rat liver microsomes (AID 1963578). An outline of the steps:
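Fluorescence from a beta-lactamase reporter under a p53 response element was measured after cells had been incubated 16 h at 37 C with test compound and rat liver microsomes plus NADPH (0.5 mg/mL final each).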

Assay [7] in a line: p53 small molecule agonists, cell-based qHTS assay: qHTS cell viability counter screen (AID 1963581). Further: nearly all actives have a fitted effect of over 45% in size. The procedure, abridged: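 Cytotoxicity read-out: ATP-based luminescence (CellTiter-Glo, 30 min RT) measured in the same wells as the p53 reporter assay, HCT-116 p53RE-bla cells, 16 h compound exposure at 37 C.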
The nature of assay [8]: p53 small molecule agonists, cell-based qHTS assay (AID 1963582; active means well fitted activation curve with a large enough effect in the signal ratio in the repeat runs, not every such curve was filed as active; the % refers to the signal ratio). An outline of the steps: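 Fluorescence intensity read-out of a beta-lactamase reporter under a p53 response element. Cells were exposed to DMSO-dissolved compounds for 16 h at 37 C, then developed with FRET substrate for 2 h at RT.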
The target of assay [9] is 5-hydroxytryptamine receptor 2A (Homo sapiens) (UniProt P28223). The assay can be described thus: 5-hydroxytryptamine receptor 2A (HTR2A) small molecule antagonists, cell-based qHTS assay (AID 1963586). Further: nearly all actives have a fitted effect of over 45% in size. An outline of the steps: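 CHO cells stably expressing human HTR2A were plated for 18 h at 37 C, then loaded with calcium dye for 1 h. Compounds were preincubated 5 min at room temperature before DOI (4 nM solution) was added. Kinetic fluorescence was read for 3 min.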
5-hydroxytryptamine receptor 2A (Homo sapiens), sequence (P28223 whole entry, looked up): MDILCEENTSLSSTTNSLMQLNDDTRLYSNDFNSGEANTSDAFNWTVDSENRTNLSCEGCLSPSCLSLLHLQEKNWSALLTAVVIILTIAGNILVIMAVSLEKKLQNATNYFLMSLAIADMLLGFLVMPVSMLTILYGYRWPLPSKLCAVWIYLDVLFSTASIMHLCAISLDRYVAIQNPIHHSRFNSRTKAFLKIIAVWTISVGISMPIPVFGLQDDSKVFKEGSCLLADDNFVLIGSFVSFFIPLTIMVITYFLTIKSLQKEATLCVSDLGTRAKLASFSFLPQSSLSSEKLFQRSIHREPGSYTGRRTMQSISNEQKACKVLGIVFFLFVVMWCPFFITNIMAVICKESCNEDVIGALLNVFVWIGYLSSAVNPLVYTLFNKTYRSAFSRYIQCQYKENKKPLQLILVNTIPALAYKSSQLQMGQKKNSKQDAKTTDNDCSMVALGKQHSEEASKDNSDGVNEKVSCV

Assay [10] has the same target. In words: 5-hydroxytryptamine receptor 2A (HTR2A) small molecule agonists, cell-based qHTS assay (AID 1963587). Further: nearly all actives have a fitted effect of over 30% in size. An outline of the steps:
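Kinetic calcium-flux fluorescence (2 min, 1 sec intervals) after compound addition in agonist mode. HTR2A-CHO cells were cultured 18 h, then dye-loaded 1 h at 37 C.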

Assay [11] concerns the target Muscarinic acetylcholine receptor M1 (Homo sapiens) (UniProt P11229). The assay can be described thus: Cholinergic receptor muscarinic 1 (CHRM1) small molecule antagonists, cell-based qHTS assay (AID 1963588). Further: nearly all actives have a fitted effect of over 40% in size. An outline of the steps:
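Compounds were tested at 15 concentrations in three independent runs. Dye-loaded CHRM1-CHO cells were exposed 5 min at room temperature before stimulation by acetylcholine added at 50nM. Intracellular calcium was read kinetically on FDSS for 3 min.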

The target is the same in assay [12]. The assay can be described thus: Cholinergic receptor muscarinic 1 (CHRM1) small molecule agonists, cell-based qHTS assay (AID 1963589). Further: nearly all actives have a fitted effect of over 35% in size. The procedure, abridged:
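Calcium flux read-out: kinetic fluorescence at 1 sec intervals after pin-tool compound addition to dye-loaded CHRM1-CHO cells (human M1). Agonist mode; 15 concentrations tested in triplicate independent runs.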

The nature of assay [13]: cAMP Responsive Elements (CRE) small molecule agonists, cell-based qHTS assay (AID 1963590). An outline of the steps: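 Beta-lactamase reporter readout: LiveBLAzer B/G FRET substrate, 2 h at room temperature, added after 3 h compound treatment of CRE-bla HEK 293T cells at 37 C/5% CO2.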
In assay [14] the target is Beta-2 adrenergic receptor (Homo sapiens) (UniProt P07550). The assay can be described thus: Adrenergic beta2 receptor (ADRB2) small molecule antagonists, cell-based qHTS assay (AID 1963592). Further: series mostly up to about 92 µM; nearly all actives have a fitted effect of over 50% in size. An outline of the steps: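 Assay format: CHO-ADRB2 cells, 18-20hr seeding at 37C/5% CO2, then compound plus 1nM isoproterenol agonist mix for 0.5hr RT. Homogeneous time-resolved fluorescence cAMP detection after 1hr, expressed as 665/615 nm ratio.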
Beta-2 adrenergic receptor (Homo sapiens), sequence (P07550 whole entry, looked up): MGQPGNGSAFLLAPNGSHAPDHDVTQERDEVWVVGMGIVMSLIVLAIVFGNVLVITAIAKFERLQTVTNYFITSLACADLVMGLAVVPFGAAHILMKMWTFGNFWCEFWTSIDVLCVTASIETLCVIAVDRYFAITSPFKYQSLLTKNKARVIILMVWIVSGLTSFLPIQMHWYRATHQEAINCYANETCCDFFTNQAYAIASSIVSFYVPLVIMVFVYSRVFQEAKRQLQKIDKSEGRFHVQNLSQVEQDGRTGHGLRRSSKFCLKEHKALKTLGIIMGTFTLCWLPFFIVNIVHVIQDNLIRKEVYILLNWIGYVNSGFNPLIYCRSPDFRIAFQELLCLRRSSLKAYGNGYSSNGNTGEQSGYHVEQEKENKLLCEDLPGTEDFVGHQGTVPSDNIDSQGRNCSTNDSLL

Assay [15] shares this target. The assay can be described thus: Adrenergic beta2 receptor (ADRB2) small molecule agonists, cell-based qHTS assay (AID 1963593).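 Further: CHO cells stably overexpressing human ADRB2.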 The procedure, abridged:
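CHO cells stably over-expressing ADRB2 were plated overnight at 37C, then dosed with compounds plus a stimulation mix containing 100uM IBMX and 25uM Ro-20-1724 for 0.5hr at room temperature. cAMP was measured by HTRF competition, 1hr.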

For assay [16], the target named is D(2) dopamine receptor (Homo sapiens) (UniProt P14416). In words: Dopamine D2 receptor (DRD2) small molecule agonists, cell-based qHTS assay (AID 1963594). Further: nearly all actives have a fitted effect of over 35% in size. The procedure, abridged:
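cAMP accumulation in DRD2-HEK293 cells measured by HTRF after 1 h detection; compounds added 10 min before NKH477 (200nM […]) forskolin-analogue stimulation, 30 min at room temperature, with Ro20-1724 present at 0.1 mM final.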

Assay [17] has the same target. In words: Dopamine D2 receptor (DRD2) small molecule antagonists, cell-based qHTS assay (AID 1963595; active means well fitted inhibition curve with a large enough effect in the signal ratio in the repeat runs, with a control signal flat; the % refers to the signal ratio). An outline of the steps:
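Readout: HTRF cAMP, cAMP-d2 competing with cellular cAMP for anti-cAMP cryptate, read after 1 h. Cells: DRD2-HEK293. Conditions: 0.1 mM Ro20-1724, 12 nM quinpirole, 200 nM NKH477, 30 min RT.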

A short description of assay [18]: p53 small molecule agonists, cell-based qHTS assay with human liver microsomes: qHTS cell viability counter screen (AID 1963579). Further: nearly all actives have a fitted effect of over 45% in size. An outline of the steps: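 Seed p53RE-bla cells at 4,000 per well; incubate 5 h at 37 C; add compound, human liver microsomes and NADPH; incubate 16 h at 37 C; add CellTiter-Glo; after 30 min at room temperature, read luminescence.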

A short description of assay [19]: p53 small molecule agonists, cell-based qHTS assay with rat liver microsomes: qHTS cell viability counter screen (AID 1963580). Further: nearly all actives have a fitted effect of over 45% in size. An outline of the steps: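 Cytotoxicity counter screen: intracellular ATP read by CellTiter-Glo luminescence in the p53 reporter wells. HCT-116 p53RE-bla cells were treated for 16 h at 37 C alongside rat liver microsomes and NADPH, each 0.5 mg/mL final.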

A short description of assay [20]: cAMP Responsive Elements (CRE) small molecule antagonists, cell-based qHTS assay (AID 1963591; active means well fitted inhibition curve with a large enough effect in the signal ratio in the repeat runs, not every such curve was filed as active; the % refers to the signal ratio). The procedure, abridged:
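HEK293T CRE-bla; 18 h preincubation; compound pin-transfer; NKH477 0.25 uM final, 3 h, 37 C; LiveBLAzer FRET substrate 2 h RT.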

Gonadotropin-releasing hormone receptor (Homo sapiens), sequence (P30968 whole entry, looked up): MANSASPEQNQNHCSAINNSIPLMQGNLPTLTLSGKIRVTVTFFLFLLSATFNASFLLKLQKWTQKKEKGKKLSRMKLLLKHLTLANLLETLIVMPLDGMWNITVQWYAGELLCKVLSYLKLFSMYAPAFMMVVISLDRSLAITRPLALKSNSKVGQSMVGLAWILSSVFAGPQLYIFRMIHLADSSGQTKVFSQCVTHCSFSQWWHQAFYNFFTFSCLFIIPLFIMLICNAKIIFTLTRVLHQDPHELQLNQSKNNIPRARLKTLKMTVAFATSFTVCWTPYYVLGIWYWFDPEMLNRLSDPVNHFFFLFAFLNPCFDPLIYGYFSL
D(2) dopamine receptor (Homo sapiens), sequence (P14416 whole entry, looked up): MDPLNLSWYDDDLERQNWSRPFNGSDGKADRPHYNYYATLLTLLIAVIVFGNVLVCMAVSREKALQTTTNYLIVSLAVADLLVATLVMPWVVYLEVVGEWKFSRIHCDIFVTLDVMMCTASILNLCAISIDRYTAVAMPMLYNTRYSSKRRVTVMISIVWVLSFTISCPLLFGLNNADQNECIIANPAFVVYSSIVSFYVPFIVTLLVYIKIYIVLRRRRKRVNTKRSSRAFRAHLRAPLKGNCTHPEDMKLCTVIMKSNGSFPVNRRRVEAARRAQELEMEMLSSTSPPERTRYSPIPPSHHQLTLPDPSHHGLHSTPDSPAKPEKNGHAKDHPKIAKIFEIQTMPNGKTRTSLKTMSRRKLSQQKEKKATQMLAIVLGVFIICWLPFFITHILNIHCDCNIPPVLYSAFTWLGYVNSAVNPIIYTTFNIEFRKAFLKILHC
KiSS-1 receptor (Homo sapiens), sequence (Q969F8 whole entry, looked up): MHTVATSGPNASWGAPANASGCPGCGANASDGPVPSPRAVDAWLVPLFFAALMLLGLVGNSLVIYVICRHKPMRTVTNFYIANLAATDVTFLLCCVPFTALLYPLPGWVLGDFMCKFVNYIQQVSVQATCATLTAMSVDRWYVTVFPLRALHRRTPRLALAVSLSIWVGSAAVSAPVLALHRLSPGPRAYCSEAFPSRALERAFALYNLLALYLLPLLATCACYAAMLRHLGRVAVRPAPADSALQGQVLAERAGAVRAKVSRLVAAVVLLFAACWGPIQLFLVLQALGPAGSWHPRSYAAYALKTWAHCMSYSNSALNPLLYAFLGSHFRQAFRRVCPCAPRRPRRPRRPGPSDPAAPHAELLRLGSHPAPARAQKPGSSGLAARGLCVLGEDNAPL
Muscarinic acetylcholine receptor M1 (Homo sapiens), sequence (P11229 whole entry, looked up): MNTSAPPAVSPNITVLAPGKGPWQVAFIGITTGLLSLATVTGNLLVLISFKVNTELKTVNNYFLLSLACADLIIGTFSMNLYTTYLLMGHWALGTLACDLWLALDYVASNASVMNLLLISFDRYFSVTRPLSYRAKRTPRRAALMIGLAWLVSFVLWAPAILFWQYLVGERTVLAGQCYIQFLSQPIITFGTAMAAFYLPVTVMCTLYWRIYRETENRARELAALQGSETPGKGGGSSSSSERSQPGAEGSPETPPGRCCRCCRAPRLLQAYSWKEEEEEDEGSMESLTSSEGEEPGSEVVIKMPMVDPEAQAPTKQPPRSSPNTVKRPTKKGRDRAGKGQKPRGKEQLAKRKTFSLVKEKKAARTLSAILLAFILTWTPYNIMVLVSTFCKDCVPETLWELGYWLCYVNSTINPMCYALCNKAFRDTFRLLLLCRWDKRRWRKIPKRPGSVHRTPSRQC

As for `C=CCC1(C(C)CC)C(=O)NC(=O)NC1=O` (centres undefined), the Potency entry in assay [1], in assay [2], in assay [3], in assay [4], in assay [5] and in assay [6] was “inactive” in each case. Besides, the Potency entry in assay [7], in [8], in assay [9], in [10], in assay [11] and in assay [12] was “inactive” throughout. Besides, the Potency entry in [13], in assay [14], in assay [15], in assay [16] and in assay [17] was “inactive” throughout.

In the case of `O=P(O)(O)c1ccccc1`, the Potency result in [1], in assay [2], in [3], in assay [4], in [5] and in assay [18] was “inactive” each time. In addition, the Potency result in [19], in assay [7], in [9], in [10], in assay [11] and in assay [12] was “inactive” in each case. For the same compound, the Potency entry in [13], in assay [20], in assay [14], in assay [15], in assay [16] and in assay [17] was “inactive” throughout.

With `CC[C@H]1C[C@H]2[C@@H]3CCC4=CC(=O)CC[C@@H]4[C@H]3CC[C@]2(C)[C@H]1O`, the Potency entry in assay [1], in assay [3], in [4], in assay [5], in assay [6] and in assay [7] was “inactive” in each case. Also, the Potency entry in assay [11], in assay [12], in assay [14], in assay [15], in assay [16] and in [17] was “inactive” in each case. Further, the Potency in assay [2] was 11.9 µM (active).

As for `O=[N+]([O-])c1cccc2cccnc12`, the Potency result in [1], in [2], in [3], in [4], in [5] and in assay [6] was “inactive” in each case. For the same compound, the Potency result in assay [18], in assay [19], in [8], in [9], in assay [11] and in assay [12] was “inactive” in each case. Further, the Potency entry in assay [13], in assay [20], in assay [14], in assay [15], in [16] and in assay [17] was “inactive” throughout.

For `O=C(O)[C@H](O)[C@@H](O)C(=O)O`, the Potency entry in [1], in assay [2], in assay [3], in assay [4], in assay [5] and in assay [18] was “inactive” each time. Further, the Potency entry in assay [19], in assay [7], in assay [9], in assay [10], in [11] and in assay [12] was “inactive” each time. Further, the Potency result in assay [13], in assay [20], in assay [14], in [15], in [16] and in [17] was “inactive” each time.

On to `CNC(=O)N(C)c1nc2ccccc2s1`, for which the Potency result in [1], in assay [2], in assay [3], in [4], in assay [5] and in assay [18] was “inactive” throughout. For the same compound, the Potency result in assay [19], in assay [7], in assay [9], in assay [10], in [11] and in [12] was “inactive” throughout. The Potency entry in assay [13], in assay [20], in [14], in [15], in [16] and in [17] was “inactive” in each case.

With `BrCCCBr`, the Potency entry in [1], in [2], in [3], in [4], in assay [5] and in assay [18] was “inactive” each time. Also, the Potency result in assay [19], in assay [7], in assay [9], in [10], in assay [11] and in assay [12] was “inactive” each time. The Potency entry in assay [13], in assay [20], in assay [14], in assay [15] and in assay [16] was “inactive” each time.
